Test results: PubChem BioAssay (NCI)
Compounds without any hit were thinned out: in the full panel of roughly 83,000, 20% have a hit.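 Interpretation: 100, growth as untreated; towards 0, rising growth inhibition; 0, no net growth; 0 to -100, cell death. Compounds scoring below 10 were considered active.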 Unmarked numbers belong to inactive results. Calls of active or inactive are those of the source.

What was measured:
Assay in all cases: NCI-60 one-dose screen, 48 h (100 = growth as untreated, 0 = no growth, -100 = all killed)
Conditions in all cases: 10 µM unless noted
SR leukemia = tested on: SR leukemia
RPMI-8226 leukemia = tested on: RPMI-8226 leukemia
OVCAR-8 ovarian = tested on: OVCAR-8 ovarian
OVCAR-5 ovarian = tested on: OVCAR-5 ovarian
OVCAR-4 ovarian = tested on: OVCAR-4 ovarian
SK-OV-3 ovarian = tested on: SK-OV-3 ovarian
IGROV1 ovarian = tested on: IGROV1 ovarian
OVCAR-3 ovarian = tested on: OVCAR-3 ovarian
HS 578T breast = tested on: HS 578T breast
NCI/ADR-RES ovarian = tested on: NCI/ADR-RES ovarian

SMILES | growth (SR leukemia) | growth (RPMI-8226 leukemia) | growth (OVCAR-8 ovarian) | growth (OVCAR-5 ovarian) | growth (OVCAR-4 ovarian) | growth (SK-OV-3 ovarian) | growth (IGROV1 ovarian) | growth (OVCAR-3 ovarian) | growth (HS 578T breast) | growth (NCI/ADR-RES ovarian)
Cc1sc(C(NC(=O)OCCn2c([N+](=O)[O-])cnc2C)C(F)(F)Cl)nc1-c1ccc(OC(F)(F)F)cc1 (stereo not given) | 5.16% (active) | 2.36% (active) | -65.9% (active) | -96% (active) | -37.7% (active) | -84.8% (active) | -80.6% (active) | -59.6% (active) | -31.1% (active) | -78.6% (active)
COc1ccc(N2N=C(c3ccc4c(c3)OCO4)CC2c2cccc(NC(=O)CCNS(=O)(=O)c3ccc(Cl)cc3)c2)cc1 (stereo not given) | 3.71% (active) | 23.2% | 49.1% | 68.4% | 51.6% | 46.1% | 61.1% | 61.8% | 13.4% | 71.3%
COc1cc(C2CC(c3cc(OC)c(OC)c(OC)c3)=NN2C(C)=O)ccc1OCc1ccc(F)cc1 (stereo not given) | 39.7% | 36.6% | 61.9% | 57.8% | 42.1% | 80.1% | 45.8% | 70.3% | 58.8% | 60.6%
C=C1CC[C@@H]2[C@]3(C)COC(c4ccco4)O[C@@H]3CC[C@@]2(C)[C@@H]1C/C=C1/C(=O)OCC1OC(C)=O (stereo not given in full) | -21% (active) | -30.9% (active) | -8.73% (active) | 35.8% | 48.2% | 105% | 9.51% (active) | -28.9% (active) | 66.8% | 8.21% (active)
C#CCOc1cc(N(CC)CC)ccc1C(C(=O)NC(C)(C)C)N(C(=O)C1CCc2cc(F)ccc2O1)c1ccccc1Br (stereo not given) | 47.6% | 37.9% | 63.2% | 69% | 60.4% | 72.1% | 90.9% | 81.6% | 84.7% | 63.3%
Cc1ccc(C(=O)C(c2c[nH]c3ccccc23)c2c[nH]c3ccccc23)cc1 | -6.82% (active) | -2.33% (active) | 44.2% | 46.7% | 43.7% | 94% | 35.8% | 29.2% | 83.2% | 24.8%
CCCCCCCCc1ccc(C(=O)Nc2cccc(P(=O)(O)O)c2)cc1 | 87.7% | 96.4% | 99.7% | 116% | 111% | 112% | 108% | 106% | 102% | 101%
COc1ccc2oc(=O)c(C3(C)NC(=O)c4c(/C=C/C(=O)OC(C)(C)C)cccc4N3)cc2c1 (stereo not given) | 26.2% | 28.5% | 37.9% | 60.9% | 41.5% | 51.2% | 41.6% | 55.4% | 60% | 36.6%
Cc1ccccc1[C@H]1C(C(=O)c2ccc(Cl)cc2)C2(N[C@@H]1c1ccccc1)C(=O)Nc1ccc(Cl)cc12 (stereo not given in full) | -23.6% (active) | -11.8% (active) | -69.2% (active) | -55.8% (active) | 11.2% | 1.06% (active) | 2.05% (active) | -52.4% (active) | 6.9% (active) | -65.7% (active)
CCCS(=O)(=O)N1CCCC(C(=O)Nc2nc3ccc(NC(=O)c4ccc(F)c(OC)c4F)cc3s2)C1 (stereo not given) | 16.2% | 12.4% | 26.6% | 86% | 32.3% | 61.1% | 63.3% | 48.9% | 29.4% | 19.9%
O=C(c1ccccc1)C(c1c[nH]c2ccccc12)c1c[nH]c2ccccc12 | 7.54% (active) | 20.6% | 64.4% | 76.6% | 51.5% | 94.2% | 56% | 57.9% | 61% | 47.4%
O=C(COc1ccc(NC(=O)Nc2ccc(Cl)c(Cl)c2)cc1)N=Nc1c(O)[nH]c2ccccc12 | 2.4% (active) | 2.89% (active) | -43.2% (active) | -8.84% (active) | -5.31% (active) | -49.9% (active) | -49% (active) | -78.1% (active) | -9.24% (active) | 80.8%
COc1ccc(-c2ccnc(SCc3cc4ccccc4[nH]c3=O)n2)cc1 | 14.9% | 65.5% | 56.3% | 82.1% | 41.5% | 82.4% | 75% | 81.6% | 48.2% | 26.9%
CC1(c2cc3cc(Br)ccc3oc2=O)NC(=O)c2c(/C=C/C(=O)OC3CC4CCC3(C)C4(C)C)cccc2N1 (stereo not given) | 66.8% | 35.8% | 89% | 92.6% | 75.4% | 86.4% | 92.6% | 83.1% | 95.8% | 74%
COc1ccc2[nH]c(O)c(N=NC(=O)Cn3c(-c4ccccc4)nc4cc(C)ccc43)c2c1 | 1.82% (active) | 10.7% | 1.93% (active) | 62.8% | 45.3% | 89.9% | 51.9% | 37.3% | 25.6% | -5.85% (active)
CC(C)Sc1nc(NCCc2c[nH]c3ccccc23)c(C#N)c(-c2ccccc2)n1 | -17.2% (active) | 7.27% (active) | 38% | 68.7% | 53.6% | 70.2% | 87.8% | 44.4% | 8.79% (active) | 15.1%
CCCCn1c(O)c(N=Nc2nc(-c3cc4ccccc4oc3=O)cs2)c2cc(Br)ccc21 | 103% | 108% | 113% | 96.2% | 111% | 124% | 114% | 99.1% | 108% | 102%
CC(=O)Nc1cccc(-c2nc3cc(-c4ccc(O)cc4)ccc3n2C)c1 | 59% | 28.4% | 22.2% | 93.6% | 20.9% | 77.5% | 51.7% | 31.3% | 56.1% | 65.2%
CNS(=O)(=O)c1ccc(Nc2ccc(C(F)(F)F)cc2)c(-c2cn(C)cn2)c1 | 51.6% | 35.6% | 52.6% | 68.3% | 70.1% | 86.8% | 35.5% | 54.7% | 59.6% | 35%
Cn1cc(-c2cc(N)n3nc(-c4cn(C)c5ccccc45)cc3n2)c2cc(Br)ccc21 | 7.44% (active) | 0.257% (active) | -91.9% (active) | 5.47% (active) | -25.6% (active) | 38.9% | -3.64% (active) | -46.3% (active) | -7.42% (active) | -13.9% (active)
CC(C)c1sc(NC(=O)c2cc(NC(=O)c3cc(NC(=O)c4nccn4C)cn3C)cn2C)nc1C(=O)NCCCN(C)C | 17.5% | 104% | 81.2% | 105% | 75.3% | 60% | 82.5% | 70.9% | 90.3% | 111%
COc1c(F)ccc(C(=O)Nc2ccc3nc(NC(=O)C4CCCN(S(=O)(=O)c5cccc(Br)c5)C4)sc3c2)c1F (stereo not given) | 55.9% | 51.7% | 104% | 104% | 73.6% | 112% | 86.8% | 106% | 56.6% | 85.3%
O=C(NN1C(=O)/C(=C/C=C/c2ccc([N+](=O)[O-])o2)SC1=S)c1ccccc1O | 3.37% (active) | -4.22% (active) | -68.2% (active) | -98.8% (active) | -100% (active) | -9.85% (active) | -95.5% (active) | -100% (active) | -5.32% (active) | -0.0269% (active)
CN1CCN(/C(=N\c2sc(-c3ccccc3)nc2-c2ccccc2)c2ccccc2)CC1 | 21.1% | 34.6% | 97.6% | 70% | 89.4% | 105% | 82.5% | 111% | 88.7% | 90.4%
